Measured values: PubChem BioAssay (NCATS)
Records with an inconclusive call do not appear. Activity calls are given as the source filed them. Calls come from the whole dose curve; as a rule, active = well fitted inhibition curve with a large enough effect; inconclusive = small, poorly fitted or top-dose-only effect; inactive = flat fitted curve, though single readings scatter.

Tests used:
Assay in all cases: qHTS profiling for inhibitors of Plasmodium falciparum proliferation (AID 504749); note: nearly all actives have a fitted effect of over 60% in size
Details in all cases: P. falciparum in erythrocytes, SYBR Green DNA, 72 h; series mostly up to 28.7 µM
[1] = system: CP215
In short: (§1)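 Fluorescence of SYBR Green-bound parasite DNA, read at 485/535 nm, served as the growth measure. Infected erythrocytes were cultured with compound 72 h; artemisinin (0.29 uM) and DMSO wells defined the normalization range.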

[2] = system: CP217
In short: as §1

[3] = system: CP237
In short: as §1

[4] = system: CP238
In short: as §1

[5] = system: CP247
In short: as §1

[6] = system: CP250
In short: as §1

[7] = system: CP252
In short: as §1

[8] = system: CP256
In short: as §1

[9] = system: CP260
In short: as §1

[10] = system: CP262
In short: as §1

[11] = system: CP265
In short: as §1

[12] = system: CP266
In short: as §1

[13] = system: CP268
In short: as §1

[14] = system: CP269
In short: as §1

[15] = system: CP286
In short: as §1

[16] = system: CP291
In short: as §1

[17] = system: CP297
In short: as §1

[18] = system: CP305
In short: as §1

[19] = system: CP315
In short: as §1

[20] = system: CP325
In short: as §1

Measured: Potency

COP(=O)(OC)C(O)C(Cl)(Cl)Cl (stereo not given)
inactive: [1] | [2] | [3] | [4] | [5] | [6] | [7] | [8] | [9] | [10] | [11] | [12] | [13] | [14] | [15] | [16] | [17] | [18] | [19] | [20]

COP(=O)(OC)OC=C(Cl)Cl
inactive: [1] | [2] | [3] | [4] | [5] | [6] | [7] | [8] | [9] | [10] | [11] | [12] | [13] | [14] | [15] | [16] | [17] | [18] | [19] | [20]

CC(C)C(Br)C(=O)NC(N)=O (stereo not given)
inactive: [1] | [2] | [3] | [4] | [5] | [6] | [7] | [8] | [9] | [10] | [11] | [12] | [13] | [14] | [15] | [16] | [17] | [18] | [19] | [20]

CCN(CC)C(C)C(=O)c1ccccc1 (stereo not given)
inactive: [1] | [2] | [3] | [4] | [5] | [6] | [7] | [8] | [9] | [10] | [11] | [12] | [13] | [14] | [15] | [16] | [17] | [18] | [19] | [20]

Cc1ccc(N=CN(C)C=Nc2ccc(C)cc2C)c(C)c1
inactive: [1] | [2] | [3] | [4] | [5] | [6] | [7] | [8] | [9] | [10] | [11] | [12] | [13] | [14] | [15] | [16] | [17] | [18] | [19] | [20]

NC(=O)CN1CCCC1=O
inactive: [1] | [2] | [3] | [4] | [5] | [6] | [7] | [8] | [9] | [10] | [11] | [12] | [13] | [14] | [15] | [16] | [17] | [18] | [19] | [20]

CCC1(c2ccccc2)CCC(=O)NC1=O (stereo not given)
inactive: [1] | [2] | [3] | [4] | [5] | [6] | [7] | [8] | [9] | [10] | [11] | [12] | [13] | [14] | [15] | [16] | [17] | [18] | [19] | [20]

CCOC(=O)NC(O)C(Cl)(Cl)Cl (stereo not given)
inactive: [1] | [2] | [3] | [4] | [5] | [6] | [7] | [8] | [9] | [10] | [11] | [12] | [13] | [14] | [15] | [16] | [17] | [18] | [19] | [20]

NC(=O)OCCCc1ccccc1
inactive: [1] | [2] | [3] | [4] | [5] | [6] | [7] | [8] | [9] | [10] | [11] | [12] | [13] | [14] | [15] | [16] | [17] | [18] | [19] | [20]
